Laboratory results as given in the supplement of paper PMC11417369.
Over roughly 25,000 sequences, “ln(normalized median fluorescence intensity)” has its median near 7.1; the highest 2% begin near 10. The sample holds the highest values, similar sequences and a random draw of the others, so the mix is not that of the screen.

Test system: PfSIP2 AP2 domain 1 (GST-tagged)
Experiment: gcPBM binding intensity (ln(normalized median fluorescence intensity)); higher = stronger DNA binding
In short: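 GST-fused DNA-binding domains of P. falciparum, expressed in E. coli, were applied at about 25 μg on average for 1 h to an Agilent 4 × 180k array of primer-extended double-stranded 36-bp intergenic genomic probes and negative controls. Binding intensity is the highest Masliner-normalised natural-log median intensity across replicate spots of either probe orientation, measured with Alexa488 anti-GST antibody and a 488 nm scan.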

Sequence | gcPBM binding intensity (ln)
ATTTTCACCTGAACGGTGCATATTTAATTTTAGGTT | 10.5
TTATTTTATTTTTGTGCACACTGATAAATTGAAAAG [CACACA_site2949] | 10.2
TACAACAATTTTTGCACACACCAAAACATAAAATAA [CACACA_site4964] | 7.52
AACTATTTTATTATATGTACTTACGAATTTATAAAA [XGTACX_site5262] | 7.04
AAGAACAAATATGAGGTGCAACACAATATATTATTA [GTGCAC_site9965] | 10.5
AAATATAATTAATGATGTACACTTATAGATATTGAT [XGTACX_site8435] | 7.09
TAATTATAATAATAACGTACATATATAAAATGGTGA [XGTACX_site8434] | 7.21
ATATATTTTATATAGTGTACTTTAATTTTTTTTTTT [XGTACX_site5550] | 6.83
TGATATAAAATTAAAGTGCAAAAAAAAAATAAAAAA | 8.36
ATTAATTTTATATATGCACACAAAATATGTTCATAT [CACACA_site9350] | 7.13
ACATATAAAATATATACACACATATAAATACATTAA [CACACA_site3867] | 7.06
CGAAATCATATGTACACACACATATATATATATATA [CACACA_site2151] | 9.32
ATGTTTTAATGAGGTTTGCACTATATTTTAATGAAC | 8.64
ATATTTCATTTTTGTACACACAACGTTGGAGGGTTT [CACACA_site3043] | 7.18
AAAATTAAAAATAACACACACATATTTATATTTATA [CACACA_site7329] | 6.87
TTAATTACACAAAAAAGTACTTGATATTGTTTATTA [XGTACX_site3449] | 6.85
GTATATATATATATATATATATATTTTTATTTATTT [CACACA_negctrl_site589] | 7.42
ATATTATATAATAATGCATGCACCTTATTTTCATTT [TGCATGCA_site405] | 11.3
TACAATATATTTATAGTGCATATTACTTTTAACTTT | 8.41
CGTTATATAATAAAGGTGCATAGATATATCATTATA [GTGCAC_site9774] | 10.5
ATATTTAAAGAATAAGTGCAAAATGTAATTAATTTT [GTGCAC_site9901] | 7.91
TATGTTTACATATACGTGCACATGAATGTATACATT [GTGCAC_site9894] | 9.69
ACTTGTTTTCAATGTAAAATACAATTTTCATTTATT [CACACA_negctrl_site435] | 7.08
AAAAAACACGCGCACACACACACACGCGCCCACATA [CACACA_site7106] | 7.16
GAAAAATTTAATTATTGTACGTTTCATCTATATTTA [XGTACX_site414] | 6.91
ATACATATAGGATGCACACATAATTCAAATACAATA [CACACA_site651] | 7.73
